Experimental data taken from PubChem BioAssay (NCATS).
Results filed as inconclusive are left out. A call without a number means that no potency is given here. Active and inactive are the calls of the source. Calls come from the whole dose curve; as a rule, active = well fitted cell-killing curve with a large enough effect; inconclusive = small, poorly fitted or top-dose-only effect, or effect the other way; inactive = no such curve, though single readings can be large or run the other way.

Assays:
[1] = Viability qHTS for spleen associated tyrosine kinase inhibitor (SYKi) naive MV4-11 cells (AID 1963823); note: nearly all actives have a fitted effect of over 40% in size
Procedure, shortened: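 qHTS, SYK inhibitor-naive MV4-11; 500 cells/well; 72 hr compound exposure, 37 C; CellTiter-Glo added, 10 min RT; luminescence read.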

[2] = Viability qHTS for spleen associated tyrosine kinase inhibitor (SYKi) drug resistant MV4-11 cells (AID 1963824); note: nearly all actives have a fitted effect of over 35% in size
Procedure, shortened: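 CellTiter-Glo luminescence, read 10 min after reagent addition, reports viability after a 72 hr compound exposure. Cells are an MV4-11 line made resistant to SYK inhibition, seeded at 500 per well onto compound-containing plates.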
Potency is the fitted concentration of half-maximal effect.

SMILES	Potency [1]	Potency [2]	viability (% of control) [1]	viability, % of control [2]
C/C1=C/CCC2=CC(OC2=O)C(C)(C)/C=C/C1=O (stereo not given)	0.517 µM (active)	0.517 µM (active)	–	–
C/C=C/C=C/[C@@H]1O[C@](O)([C@H](CC)C(=O)NC/C=C/C=C(\C)[C@@H](OC)[C@@H](C)[C@@H]2O[C@H](/C=C/C=C/C=C(\C)C(=O)c3c(O)ccn(C)c3=O)[C@H](O)[C@@H]2O)[C@H](O)[C@H](O)C1(C)C	–	–	84.2% [at 9.25 µM] (inactive)	85.3% [at 9.25 µM] (inactive)
C=C[C@H]1[C@H](O[C@@H]2O[C@H](CO)[C@@H](O)[C@H](O)[C@H]2O)OC=C(C(=O)OC)[C@H]1C/C=C(/C=O)[C@@H]1C(C(=O)OC)=CO[C@@H](O[C@@H]2O[C@H](CO)[C@@H](O)[C@H](O)[C@H]2O)[C@@H]1C=C	inactive	inactive	–	–
C[C@@H]1O[C@@H](OC(=O)Cc2ccccc2)[C@H](O)[C@H](O)[C@H]1O	inactive	inactive	–	–
COC(=O)C1=CO[C@@H](O[C@@H]2O[C@H](CO)[C@@H](O)[C@H](O)[C@H]2O)C2C1C(=O)C[C@H]2C (stereo not given in full)	inactive	inactive	–	–
C=C1CC23CC1CCC2C12OC(=O)C(C)(C(O)C(O)C1O)C2C3C(=O)O (stereo not given)	inactive	inactive	–	–
COC(=O)CC1(O)C(=O)Nc2ccccc21 (stereo not given)	inactive	inactive	–	–
CCCCNc1ncc2c(-c3ccc(S(=O)(=O)N4CCOCC4)cc3)nn(C3CCC(O)CC3)c2n1 (stereo not given)	0.0184 µM (active)	0.0291 µM (active)	–	–
C[C@@H]1C[C@@H](O)[C@@]23CO[C@]2(CO)C[C@@H](O)CC3[C@@]12CC(c1ccoc1)OC2=O (stereo not given in full)	inactive	inactive	–	–
C[C@@]1(C(=O)O)CCC[C@@]2(C)C3=CC[C@H]4C[C@@]3(CC[C@H]12)CC4(O)CO (stereo not given in full)	inactive	inactive	–	–
C=CC1(C)CC(OC(=O)C(=C)C(O)COC(C)=O)C(C(=C)C(=O)OC)C(O)C1C(=C)CO (stereo not given)	8.93 µM (active)	10 µM (active)	–	–
C[C@@H]1[C@H]2[C@H](O[C@@H]3O[C@H](CO)[C@@H](O)[C@H](O)[C@H]3O)OC=C(C(=O)O)[C@H]2C[C@@H]1O	inactive	inactive	–	–
CC(NC(=O)c1ccccc1N)C(=O)O (stereo not given)	inactive	inactive	–	–
CC1C2=CC(=O)OC2(O)CC2C1CCC1C(C)(C)CCC(O)C21C (stereo not given)	12.8 µM (active)	4.53 µM (active)	–	–
CC1(C)CC[C@]2(C(=O)O)CC[C@]3(C)C(=CCC4[C@@]5(C)C[C@@H](O)[C@H](O)[C@@](C)(CO)C5CC[C@]43C)C2C1 (stereo not given in full)	inactive	7.96 µM (active)	–	–
CCNC(=O)C1CC(F)(c2ccc(CN3CCCC3)c(F)c2)C1 (stereo not given)	inactive	inactive	–	–
OC[C@H]1O[C@@H](OC[C@H]2O[C@@H](OC/C=C/c3ccccc3)[C@H](O)[C@@H](O)[C@@H]2O)[C@@H](O)[C@@H]1O	inactive	inactive	–	–
CC(=O)OC1C[C@]2(C)C(O)CC(C)=C[C@H](OC(=O)c3ccc(O)cc3)C2[C@]1(O)C(C)C (stereo not given in full)	inactive	6.32 µM (active)	–	–
CC1CCC2(NC1)OC1C(=O)C3C4CCC5CC(O[C@@H]6O[C@H](CO)[C@@H](O)[C@H](O)[C@H]6O[C@@H]6O[C@@H](C)[C@H](O)[C@@H](O)[C@H]6O)CCC5(C)C4CCC3(C)C1C2C (stereo not given in full)	inactive	inactive	–	–
C[C@@H]1O[C@@H](O[C@H]2[C@@H]3C=CO[C@@H](O[C@@H]4O[C@H](CO)[C@@H](O)[C@H](O)[C@H]4O)[C@@H]3[C@@]3(CO)O[C@@H]23)[C@H](O)[C@H](OC(=O)/C=C/c2ccc(O)cc2)[C@H]1OC(=O)/C=C/c1ccc(O)cc1	inactive	inactive	–	–
COc1cc(C2OCC3(O)C(c4ccc(O[C@@H]5O[C@H](CO)[C@@H](O)[C@H](O)[C@H]5O)c(OC)c4)OCC23O)ccc1O (stereo not given in full)	inactive	inactive	–	–
C=CC(=O)N1CCN(C(=O)CNc2cc(I)c(Cl)cc2O)CC1	7.31 µM (active)	6.51 µM (active)	–	–
C=C1C2CCC3CC2(CC(O)C2(O)C1CC(OC1OC(CO)C(O)C(O)C1O)C2(C)C)CC3(C)O (stereo not given)	inactive	inactive	–	–
CCC(CC)(NC(=O)C(C)C)C(=O)N[C@@H](CCCN=C(N)N)C(=O)NC1(C(=O)NC(c2ccc(F)cc2)c2ccc(F)cc2)CCCC1	inactive	inactive	–	–
COc1cc(/C=C/CO)cc(OC)c1O[C@@H]1O[C@H](CO[C@@H]2O[C@H](CO)[C@@H](O)[C@H](O)[C@H]2O)[C@@H](O)[C@H](O)[C@H]1O	inactive	inactive	–	–
